AMA1 RON2 block: inhibitors of Plasmodium falciparum AMA1-RON2 interaction; 360,000 compounds, 0.2% hits; Potency, µM (series often up to 58.2 µM), inactives show at the top dose activity change, negative = inhibition, usual class: inhibitors; AID 720542; AlphaScreen AMA1-biotinylated RON2 peptide binding;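 also: 0% = vehicle wells and -100% = peptide control; nearly all actives have a fitted effect of over 45% in size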
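AMA1 (3D7) with his tag at 25 nM final met compounds first, then biotinylated RON2 peptide at 25 nM; detection used donor plus acceptor beads, 10 µg/mL apiece, read by AlphaScreen after 30 min at room temperature.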
Pf growth 96h: inhibits malaria parasite growth, 96 h; P. falciparum luciferase reporter growth, 96 h; Potency, µM (highest dose often 28.7 µM), for inactives: at the highest dose activity change, negative = inhibition, usual class: inhibitors; 320,000 compounds, 6.9% hits
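Luminescence readout: decreased luciferase signal marks inhibited growth of reporter-expressing P. falciparum in infected red cells (2% hematocrit, 0.05% parasitemia final), exposed to compound two generations (96 h, 37 C, 5% CO2).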
HCV inhibitor: inhibitors of hepatitis C virus infection; Huh7.5.1 HCVcc-Cre infection, luciferase reporter, 44 h; Potency, µM (titrated, usually from 41.8 µM), without a hit: at the top dose activity change, negative = inhibition, actives largely listed as inhibitors; 340,000 compounds, 3.4% hits
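A cell-based infection assay in which seeded cells (1,000 per well) receive test compound after 4 h, are inoculated with HCVcc-Cre at approximately 0.5 moi, and are incubated 44 h before luminescence detection.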
Pf growth 48h: inhibits P. falciparum growth in the first generation, 48 h; P. falciparum luciferase growth in erythrocytes, 48 h; Potency, µM (doses to about 28.7 µM), for the others: top-dose activity change, negative = inhibition, most hits filed as inhibitors; 310,000 compounds, 5.9% hits; AID 504832
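In quantitative HTS format, infected erythrocytes bearing luciferase-reporter parasites were treated for a single generation at 37 C. Luminescence after adding detection reagent served as the growth measure.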
* = called active by the depositor. A selection: hits, their analogues and other compounds. The true share with any hit is near 11%. Calls follow the shape of the dose curve; as a rule, active = well fitted curve in the direction sought with a large enough effect; inconclusive = small, poorly fitted or top-dose-only effect, or another doubt; inactive = no such curve, though single readings can be large; an effect the other way counts as inactive or inconclusive. Unless noted, % is scaled to controls: 0 for no effect and ±100 for the full control effect; potency is read from the fitted curve at half-maximal effect.

For N/C(=N\N=C\c1ccc(Cl)cc1)N/N=C/c1ccc(Cl)cc1 the results were Pf growth 96h 0.849µM* and Pf growth 48h 0.757µM*.
O=C1Nc2ccccc2/C1=N\c1sc2c(c1C(=O)Nc1ccccc1)CCCC2 was read as AMA1 RON2 block 25.8%, Pf growth 96h 2.33µM*, HCV inhibitor 1.4% and Pf growth 48h 7.38µM*.
For CC(NC(=S)Nc1cccc(C(F)(F)F)c1)C(C)(C)C (stereo not given) the results were AMA1 RON2 block 20.0%, Pf growth 96h 13.1µM*, HCV inhibitor inconclusive and Pf growth 48h inconclusive.
`O=C(N/N=C/C(Cl)=C/c1ccccc1)c1ccco1` gave AMA1 RON2 block 7.6%, Pf growth 96h inconclusive, HCV inhibitor -14.5% and Pf growth 48h 5.22µM*.
Screening CCn1c(SCC(=O)N(C)CC(=O)Nc2ccc(OC)cc2)nnc1-c1ccco1 returned AMA1 RON2 block 9.4%, Pf growth 96h inconclusive, HCV inhibitor -26.6% and Pf growth 48h inconclusive.
CN(Cc1ccccc1)C(=O)c1ccc(NC(=O)Cc2cccc(NC(=O)C3CCN(C(=O)C4CCCC4)CC3)c2)cc1 was read as AMA1 RON2 block -4.0%, Pf growth 96h 5.86µM*, HCV inhibitor -9.5% and Pf growth 48h inconclusive.
Screening CC1CCc2nc(NC(=O)Cc3cccs3)sc2C1 (stereo not given) returned AMA1 RON2 block -3.8%, HCV inhibitor inconclusive and Pf growth 48h 142.4%.
`CSCCC(NC(=O)COc1ccccc1)C(=O)O` (stereo not given) gave AMA1 RON2 block -7.2%, Pf growth 96h -5.6%, HCV inhibitor 1.5% and Pf growth 48h 6.8%.
For C#CCOCCOCCOCCNc1nc(N2CCN(C(=O)CCCCCCCCCCNC(=O)[C@H](CCCCN)n3cc(CCCC(=O)O)nn3)CC2)nc(N2CCN(C(=O)CCCCCCCCCCNC(=O)[C@H](CCCCN)n3cc(CCCC(=O)O)nn3)CC2)n1 the results were AMA1 RON2 block -3.4%, Pf growth 96h inconclusive, HCV inhibitor inconclusive and Pf growth 48h inconclusive.
Cc1cccc(N2CCN(C(=O)c3ccc4nccnc4c3)CC2C)c1 (stereo not given) was read as AMA1 RON2 block -2.2% and HCV inhibitor 3.0%.
O=C(NNC(=O)c1cccc2ccccc12)c1ccc2c(c1)OCO2 was read as AMA1 RON2 block 45.3%, Pf growth 96h 85.5%, HCV inhibitor -5.3% and Pf growth 48h 46.8%.
Cc1ccc(S(=O)(=O)N2CCN(C(=O)Cn3c(=O)cnc4ccccc43)CC2)cc1 was read as AMA1 RON2 block 2.2%, Pf growth 96h inconclusive, HCV inhibitor 1.4% and Pf growth 48h inconclusive.
CCOC(=O)C1CCN(C(=O)c2ccccc2NS(=O)(=O)c2ccccc2)CC1 was read as AMA1 RON2 block 4.6%, Pf growth 96h -59.6%, HCV inhibitor 22.4% and Pf growth 48h 22.5%.
Cc1ccc(NC(=O)COc2ccc(/C(N)=N/O)cc2)cc1C was read as AMA1 RON2 block -7.6%, Pf growth 96h 7.1%, HCV inhibitor -7.0% and Pf growth 48h -2.5%.
`CCC1(C)Cc2ccccc2-c2nc(NCCCO)n(-c3ccccc3)c(=O)c21` (stereo not given) gave AMA1 RON2 block 5.0%, Pf growth 96h 10.4µM* and HCV inhibitor inconclusive.
`Cc1ccsc1C(=O)NCc1ccc(F)cc1` gave AMA1 RON2 block 7.9%, Pf growth 96h inconclusive, HCV inhibitor 1.0% and Pf growth 48h -5.4%.
For Cn1ncc2c(NNC(=O)C3CCCCC3)ncnc21 the results were AMA1 RON2 block 73.4%, Pf growth 96h -1.2%, HCV inhibitor 15.7% and Pf growth 48h 17.6%.
Screening O=C(Cc1ccc(Cl)cc1)NC1CCCCCC1 returned AMA1 RON2 block inconclusive, Pf growth 96h 32.2%, HCV inhibitor -5.4% and Pf growth 48h 68.8%.
For CC(=O)c1ccc(NC(=S)Nc2cccc3cnccc23)cc1 the results were AMA1 RON2 block 11.6%, Pf growth 96h 2.62µM*, HCV inhibitor 12.7% and Pf growth 48h 1.85µM*.
`O=C(c1ccc(F)cc1F)N1CCN(c2n[nH]c(=O)[nH]c2=O)CC1` gave AMA1 RON2 block -2.5%, Pf growth 96h 33.2%, HCV inhibitor 3.5% and Pf growth 48h 48.0%.
`CCOc1ccc(OCCSc2ccc(S(=O)(=O)N3CCN(C)CC3)cn2)cc1` gave AMA1 RON2 block -28.7%, Pf growth 96h 14.7µM*, HCV inhibitor 11.2µM* and Pf growth 48h inconclusive.
Screening O=C(CSc1nnc(COc2ccc(Cl)cc2)o1)NC1CC2CCC1C2 (stereo not given) returned AMA1 RON2 block 0.4%, Pf growth 96h -26.1%, HCV inhibitor 1.0% and Pf growth 48h 14.9%.
For CC(C)(C)CC(C)(C)c1ccc(OCCOCC[N+](C)(C)Cc2ccccc2)cc1 the results were AMA1 RON2 block -2.4%, Pf growth 96h 0.465µM*, HCV inhibitor inconclusive and Pf growth 48h 0.928µM*.
For CC[C@]12c3[nH]c4ccc(OC)cc4c3CCN1C(=O)C(CC(=O)NCCCn1ccnc1)C[C@@H]2C(=O)N1CCN(C(=O)c2ccco2)CC1 (stereo not given in full) the results were AMA1 RON2 block -5.4% and HCV inhibitor 13.3%.
COc1ccc(N(CC(=O)Nc2cc(C)cc(C)c2)S(=O)(=O)c2ccccc2[N+](=O)[O-])c(OC)c1 was read as AMA1 RON2 block -10.4%, Pf growth 96h 8.28µM*, HCV inhibitor 19.7% and Pf growth 48h inconclusive.
`CC(/C=N/NC(=O)c1nnn(-c2nonc2N)c1C(C)C)=C\c1ccccc1` gave AMA1 RON2 block 11.9%, Pf growth 96h 11.7%, HCV inhibitor 10µM* and Pf growth 48h 44.4%.
For OC[C@@H]1CN(Cc2ccc3c(c2)OCO3)C[C@H](n2cnc3c(NCc4ccc(F)cc4)ncnc32)O1 the results were AMA1 RON2 block 1.6%.
Screening Cc1ccc(C)c(N2CCN(C(=O)c3ccc(CSc4nc5ccncc5[nH]4)cc3)CC2)c1 returned AMA1 RON2 block -25.6%, Pf growth 96h -29.7%, HCV inhibitor inconclusive and Pf growth 48h inconclusive.
CN(C)c1nc(NCc2ccccc2)nc(N/N=C/c2ccccc2F)n1 was read as Pf growth 96h 28.2% and Pf growth 48h inconclusive.
Screening Cc1ccc(-c2nc3c(c(=O)[nH]c(=O)n3Cc3ccccc3)n2C)o1 returned AMA1 RON2 block -17.7%, Pf growth 96h 17.3%, HCV inhibitor 7.0% and Pf growth 48h -8.9%.
`CCN1CCN(C2=C(NS(=O)(=O)c3ccc(NC(C)=O)cc3)C(=O)c3ccccc3C2=O)CC1` gave AMA1 RON2 block -14.0%, Pf growth 96h 10.4µM*, HCV inhibitor inconclusive and Pf growth 48h inconclusive.
`Cc1ccc(S(=O)(=O)N(C)c2ccc(C(=O)NCc3cccnc3)cc2)cc1` gave AMA1 RON2 block 1.3%, Pf growth 96h inconclusive, HCV inhibitor 2.1% and Pf growth 48h inconclusive.
CC1(C)CC(=O)C=C(c2ccc(-c3ccc(OC(F)(F)F)cc3)cc2)C1=O was read as AMA1 RON2 block -20.8%.
For COc1cccc(C(=O)Nc2nnc(-c3ccc(OC)cc3OC)s2)c1 the results were AMA1 RON2 block 16.8%, Pf growth 96h 15.6%, HCV inhibitor 10µM* and Pf growth 48h 11.8%.
`CC(=O)N1CCN(Cc2nc3cc(NC(=O)COc4cccc(C)c4)ccc3n2C)CC1` gave AMA1 RON2 block 2.5%, Pf growth 96h 25.6%, HCV inhibitor -18.1% and Pf growth 48h -28.6%.
